Some test systems named below: T-47D breast; BT-549 breast; MDA-MB-435 melanoma; SW-620 colon; MCF7 breast; HCT-116 colon; HCC-2998 colon; KM12 colon.
Holding throughout (experiment): NCI-60 one-dose screen, 48 h (100 = growth as untreated, 0 = no growth, -100 = all killed)
Holding throughout (conditions): 10 µM unless noted

The panel holds about 83,000 compounds, 20% with a hit somewhere; the sample as a whole holds those more often.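 Assay: single dose, 48 h. Readout: percent growth (0 = no net growth; negative = cell death). Active: <10.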 Unmarked numbers belong to inactive results. Calls of active or inactive are those of the source.

In the case of `CC1(C)CC[C@]2(C(=O)O)CC[C@]3(C)C(=CCC4[C@@]5(C)C[C@@H](O)[C@@H]6OC(c7ccccc7O)OC[C@@]6(C)C5CC[C@]43C)C2C1` (some centres undefined), the growth was 57.7% in the assay with T-47D breast; 42.4% with BT-549 breast; 77.5% in the assay on MDA-MB-435 melanoma; 37.8% in the assay on SW-620 colon; 62.8% in the assay with MCF7 breast; 4.38% (active) in the assay on HCT-116 colon. The growth was 34.9% in the assay on HCC-2998 colon and 24.5% in the assay with KM12 colon.
On to `CCOP(=O)(OCC)OC[C@]12CCC(C)(C)C[C@H]1C1=CC[C@@H]3[C@@]4(C)C/C(=C\c5cccnc5)[C@H](OP(=O)(OCC)OCC)C(C)(C)[C@@H]4CC[C@@]3(C)[C@]1(C)CC2`, for which the growth in the assay on T-47D breast is 16.1%; in the assay with BT-549 breast, 33.4%; in the assay with MDA-MB-435 melanoma, 31.2%; with SW-620 colon, 25.9%; in the assay with MCF7 breast it was 6.1% (active); in the assay with HCT-116 colon, 11.1%. Further, the growth in the assay on HCC-2998 colon was 33.1%; in the assay with KM12 colon it was 23.6%.
Regarding `N#C/C(=C\c1ccc(N2CCCCC2)cc1)C(=O)Nc1sc2c(c1C#N)CCC2`, the growth with T-47D breast was 97.7%; in the assay on BT-549 breast, 108%; in the assay on MDA-MB-435 melanoma it was 90%; in the assay on SW-620 colon it was 100%; in the assay on MCF7 breast it was 87.3%; with HCT-116 colon, 89.8%. Also, the results for the growth in the assay on HCC-2998 colon and in the assay on KM12 colon were 105% and 96.5%, respectively.
For the molecule `O=[N+]([O-])c1ccc(-c2nnc(SCc3ccc(O)c4ncccc34)n2-c2ccccc2)cc1`, the growth is 24.1% in the assay on T-47D breast; 20% with BT-549 breast; 14% in the assay with MDA-MB-435 melanoma; 18.6% in the assay on SW-620 colon; 11.4% in the assay on MCF7 breast; 12.4% in the assay with HCT-116 colon. Further, the growth in the assay on HCC-2998 colon was 41.9%; with KM12 colon it was 19.2%.
For the molecule `C=CCn1c(SCC(=O)Nc2cccc(C(=O)/C=C/c3ccc(OC)c(OC)c3)c2)nc2ccccc2c1=O`, the growth with T-47D breast is 79.9%; in the assay on BT-549 breast it was 97.7%; in the assay on MDA-MB-435 melanoma, 101%; with SW-620 colon it was 74.4%; in the assay on MCF7 breast, 45.4%; in the assay on HCT-116 colon, 55.6%. Moreover, the values for the growth with HCC-2998 colon and with KM12 colon were 100% and 91.8%, respectively.
Consider `COCCC[C@H]1O[C@@](O)([C@H](C)[C@@H]2CC(OC)C(O)/C=C(C)/C=C(C)/C=C(\C)C(OC3O[C@@H](C)[C@H](O)C(O)[C@@H]3O)C(C)/C=C(C)/C=C(OC)/C=C(\C)C(=O)O2)C(OC)C(O)[C@]1(C)O[C@H]1C[C@@H](O)[C@H](O[C@H]2C[C@](C)(O)[C@H](O)C(C)O2)C(C)O1` (some centres undefined), for which the growth in the assay on T-47D breast was 24.6%; in the assay with BT-549 breast it was 28.7%; with MDA-MB-435 melanoma it was 54.9%; in the assay with SW-620 colon it was 76.4%; in the assay on MCF7 breast it was 22.4%; in the assay with HCT-116 colon it was 48.2%. The growth was 56.4% with HCC-2998 colon and 66.5% in the assay with KM12 colon.
For the molecule `N/C(=N\OC(=O)CSc1nc2ccccc2s1)c1ccc2ccccc2c1`, the growth is 97.7% with T-47D breast; 100% in the assay on BT-549 breast; 104% in the assay with MDA-MB-435 melanoma; 100% in the assay on SW-620 colon; 94.2% with MCF7 breast; 103% in the assay on HCT-116 colon. Also, the results for the growth in the assay on HCC-2998 colon and in the assay on KM12 colon were 107% and 103%, respectively.
On to `Cc1nc(-c2cc3ccccc3c(N3CCN(C)CC3)n2)cs1`, for which the growth in the assay with T-47D breast was 84.3%; in the assay on BT-549 breast, 97.5%; in the assay on MDA-MB-435 melanoma, 99.9%; with SW-620 colon it was 98.6%; in the assay on MCF7 breast it was 92.7%; in the assay with HCT-116 colon, 93%. For the same molecule, the results for the growth in the assay on HCC-2998 colon and in the assay with KM12 colon were 95.3% and 103%, respectively.
Take `O=C(/C=C1\C=CN(CCCCCCF)c2ccccc21)n1ccc2ccccc21`: the growth in the assay on T-47D breast is 82%; with BT-549 breast, 103%; in the assay on MDA-MB-435 melanoma, 108%; in the assay on SW-620 colon, 104%; in the assay on MCF7 breast it was 88.4%; in the assay on HCT-116 colon, 84.8%. In addition, the growth in the assay on HCC-2998 colon was 107%; in the assay with KM12 colon it was 100%.
As for `O=C(Nc1cc(Cl)cc(Cl)c1)Nc1nc2ccc([N+](=O)[O-])cc2s1`, the growth in the assay on T-47D breast is -13.4% (active); with BT-549 breast, -24% (active); in the assay with MDA-MB-435 melanoma, -6.04% (active); in the assay with SW-620 colon, 8.7% (active); with MCF7 breast, 2.98% (active); in the assay on HCT-116 colon, 0.0425% (active). The growth in the assay on HCC-2998 colon is 3.91% (active); in the assay on KM12 colon it was 3.63% (active).
Regarding `O=c1c2ccccc2nc(COc2ccccc2)n1/N=C/C=C/c1ccccc1`, the growth was 94.6% in the assay with T-47D breast; 135% in the assay with BT-549 breast; 99.8% in the assay with MDA-MB-435 melanoma; 91.5% in the assay on SW-620 colon; 83.8% with MCF7 breast; 96.5% in the assay with HCT-116 colon. Moreover, the growth is 101% in the assay on HCC-2998 colon and 111% in the assay with KM12 colon.
Turning to `O=C(Nc1cc(Cl)cc(Cl)c1)Nc1ccc2oc(=O)ccc2c1`, the growth with T-47D breast was 3.54% (active); in the assay with BT-549 breast it was 29%; with MDA-MB-435 melanoma, 13.9%; with SW-620 colon, 17.3%; with MCF7 breast it was 5.48% (active); in the assay with HCT-116 colon, 1.36% (active). In addition, the growth in the assay on HCC-2998 colon was 27.3%; in the assay on KM12 colon, 11.5%.
On to `CC(=O)NC(C)(C)C(=O)N[C@@H](C)C(=O)NC(C)(C)C(=O)N[C@@H](C)C(=O)NC(C)(C)C(=O)N[C@@H](C)C(=O)N[C@@H](CCC(N)=O)C(=O)NC(C)(C)C(=O)N[C@H](C(=O)NC(C)(C)C(=O)NCC(=O)N[C@@H](CC(C)C)C(=O)NC(C)(C)C(=O)N1CCC[C@H]1C(=O)N[C@H](C(=O)NC(C)(C)C(=O)NC(C)(C)C(=O)N[C@@H](CCC(N)=O)C(=O)N[C@@H](CCC(N)=O)C(=O)N[C@H](CO)CC1CCCCC1)C(C)C)C(C)C`, for which the growth in the assay with T-47D breast is 25% [5 µM]; in the assay on BT-549 breast it was -4.41% [5 µM] (active); in the assay with MDA-MB-435 melanoma it was 9.46% [5 µM] (active); in the assay with SW-620 colon it was 37.1% [5 µM]; in the assay with MCF7 breast, 17.2% [5 µM]; in the assay on HCT-116 colon, 49.3% [5 µM]. The figures for the growth with HCC-2998 colon and in the assay on KM12 colon were 49.9% [5 µM] and 63.3% [5 µM], respectively.

Values taken from PubChem BioAssay (NCI).
